The values that follow come from PubChem BioAssay (Tox21).

Experiment [1] can be described thus: qHTS assay to identify small molecule agonists of the vitamin D receptor (VDR) signaling pathway - cell viability counter screen (AID 743224). Also: series mostly up to about 63 µM; nearly all actives have a fitted effect of over 50% in size. In outline: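 In parallel with the bla FRET readout, cytotoxicity toward VDR-bla cells after 16 h compound exposure was assessed by CellTiter-Glo, with luminescence recorded after a 30 min room-temperature incubation.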

A short description of experiment [2]: qHTS assay to identify small molecule antagonists of the vitamin D receptor (VDR) signaling pathway - cell viability counter screen (AID 743225). Also: nearly all actives have a fitted effect of over 50% in size. In outline: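 Parallel cytotoxicity test: VDR-UAS-bla HEK 293T, 3 nM (final) 1-alpha,25-dihydroxyvitamin D3 with test compound, 16 h, 37C. Endpoint is CellTiter-Glo luminescence in the same wells.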
For orientation: Quantitative high-throughput screening tests each substance at several concentrations.

The nature of experiment [3]: qHTS assay to identify small molecule agonists of the NFkB signaling pathway (AID 1159509; active = well fitted curve in the direction sought with a large enough effect in the signal ratio in the repeat runs, not every such curve was filed as active; the % refers to the signal ratio; also: series mostly up to about 61 µM). The essentials: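 Beta-lactamase reporter assay run in quantitative high-throughput format on an NF-kB-responsive ME-180 line, with 5 hr compound treatment and a FRET-based blue/green fluorescence readout.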
A short description of experiment [4]: qHTS assay to identify small molecule agonists of the NFkB signaling pathway - cell viability counter screen (AID 1159515; calls by dose curve; also: series mostly up to about 61 µM; nearly all actives have a fitted effect of over 55% in size). The essentials:
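Plate 2,000 NFkB-bla ME-180 cells/well; incubate overnight. Add compounds, 5 hr at 37 C. Add FRET substrate, 1.5 hr RT. Add CellTiter-Glo, 30 min RT; read luminescence.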

Experiment [5] can be described thus: qHTS assay to identify small molecule agonists of the endoplasmic reticulum stress response signaling pathway (AID 1159516; active = well fitted activation curve with a large enough effect in the signal ratio in the repeat runs, not every such curve was filed as active; the % refers to the signal ratio). The essentials:
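Beta-lactamase expression from the ER stress response element in HeLa reporter cells is quantified with the LiveBLAzer B/G FRET substrate, read at 405 nm excitation after 2 hr at room temperature, following 5 hr compound treatment at 37 C.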

The nature of experiment [6]: qHTS assay to identify small molecule agonists of the endoplasmic reticulum stress response signaling pathway - cell viability counter screen (AID 1159517; calls by dose curve; also: series mostly up to about 61 µM; nearly all actives have a fitted effect of over 50% in size). The essentials: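 After overnight attachment, ESRE-bla HeLa cells were treated with Tox21 library compounds for 5 hr. CellTiter-Glo luminescence, read 30 min post-addition at room temperature, reported viability.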

Experiment [7] in a line: qHTS assay to identify small molecule antagonists of the retinoid-related orphan receptor gamma (ROR-gamma) signaling pathway - cell viability counter screen (AID 1159520). Also: nearly all actives have a fitted effect of over 50% in size. In outline: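 Cytotoxicity was read from cellular ATP (CellTiter-Glo luminescence) after 16 hr at 37 C with 1 uM doxycycline induction. The inducer was added 2 hr after compound transfer to Tet-on ROR gamma CHO cells.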

Experiment [8] has as its target Nuclear receptor ROR-gamma (Homo sapiens) (UniProt P51449). Put plainly: qHTS assay to identify small molecule antagonists of the retinoid-related orphan receptor gamma (ROR-gamma) signaling pathway (AID 1159521). In outline:
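Decreased RORE-driven luciferase luminescence indicates antagonism. Tet-on RORγ CHO cells received compound, then 1 uM final doxycycline 2 h later; signal read after 16 h incubation.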

Experiment [9] is described as follows: qHTS assay to identify small molecule agonists of the AP-1 signaling pathway - cell viability counter screen (AID 1159525; calls by dose curve; also: nearly all actives have a fitted effect of over 55% in size). In outline: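 Intracellular ATP by Cell Titer Glo luminescence (30 min, RT) in the same ME-180 AP-1-bla wells after the 5 h compound exposure at 37 °C. Normalised to tetra n-octyl ammonium bromide and DMSO controls.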
Experiment [10] in a line: qHTS assay to identify small molecule agonists of the AP-1 signaling pathway (AID 1159526; calls by dose curve).
Experiment [11] deals with Retinoic acid receptor RXR-alpha (Homo sapiens) (UniProt P19793). Briefly: qHTS assay to identify small molecule agonists of the RXR signaling pathway (AID 1159527; calls by dose curve; also: nearly all actives have a fitted effect of over 35% in size; also: potency is read from the fitted curve at half-maximal effect). In outline: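 16 hr incubation of compound-treated RXR-alpha-UAS-bla HEK 293T cells (2% charcoal-stripped FBS, 37 C) preceded a 2 hr room-temperature LiveBLAzer FRET substrate step and blue/green fluorescence measurement.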
Sequence of Retinoic acid receptor RXR-alpha (Homo sapiens) (P19793 whole entry, looked up): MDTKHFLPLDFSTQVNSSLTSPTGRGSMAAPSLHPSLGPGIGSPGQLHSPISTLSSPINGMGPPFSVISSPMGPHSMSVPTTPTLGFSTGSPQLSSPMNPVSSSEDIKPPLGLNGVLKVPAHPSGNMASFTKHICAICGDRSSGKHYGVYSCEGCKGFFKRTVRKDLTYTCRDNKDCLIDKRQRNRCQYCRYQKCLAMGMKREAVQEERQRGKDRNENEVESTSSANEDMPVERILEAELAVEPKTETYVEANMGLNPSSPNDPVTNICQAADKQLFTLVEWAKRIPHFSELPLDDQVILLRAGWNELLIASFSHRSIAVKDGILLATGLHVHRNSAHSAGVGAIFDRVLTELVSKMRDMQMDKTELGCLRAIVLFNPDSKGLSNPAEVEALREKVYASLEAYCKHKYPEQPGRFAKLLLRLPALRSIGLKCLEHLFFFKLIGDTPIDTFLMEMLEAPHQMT

Experiment [12] in a line: qHTS assay to identify small molecule antagonists of the retinoid acid receptor (RAR) signaling pathway - cell viability counter screen (AID 1159551). Also: nearly all actives have a fitted effect of over 35% in size. The essentials: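 Viability of C3RL4 cells is quantified from ATP by luminescence after 6 h treatment at 37 C with compounds and 1 uM retinol.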
A short description of experiment [13]: qHTS assay to identify small molecule antagonists of the retinoic acid receptor (RAR) signaling pathway (AID 1159552; also: nearly all actives have a fitted effect of over 50% in size). In outline:
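C3RL4 RARE-luc cells, overnight plating; retinol 1 uM final added right after compound; 6 hr 37 C; luciferase read at 30 min RT.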

A short description of experiment [14]: qHTS assay to identify small molecule agonists of the retinoic acid receptor (RAR) signaling pathway (AID 1159553). In outline:
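Compounds dissolved in DMSO were pinned onto C3RL4 cells seeded the previous day, and plates were held 6 hr at 37 C. RARE-driven luciferase output was then read by luminescence.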

The nature of experiment [15]: qHTS assay to identify small molecule agonists of the RXR signaling pathway - cell viability counter screen (AID 1159529). The essentials: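 In this parallel viability measure, GeneBLAzer RXR-alpha HEK 293T cells (2% charcoal-stripped FBS) were given a 5 hr preincubation, treated with compounds 16 hr at 37 C, and read by CellTiter-Glo luminescence.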

Records with an inconclusive call do not appear. Some structures have more than one record in an assay (separate samples or runs), and their calls can disagree. Activity calls are given as the source filed them. Unless noted, calls follow the shape of the dose curve; as a rule, active = well fitted curve in the direction sought with a large enough effect in the repeat runs; inconclusive = weak or mixed curves; inactive = no such curve, though single readings can be large; an effect the other way counts as inactive or inconclusive.

Consider `CC1(C)CC(N)CC(C)(CN)C1` (centres undefined), for which the result in [1], in experiment [2], in experiment [3], in [4], in [5] and in experiment [7] was inactive. Moreover, the call in experiment [9], in experiment [12] and in experiment [13] was inactive. Also, the Potency entry in [6], in experiment [8], in experiment [10], in experiment [11] and in experiment [14] was “inactive” throughout.
On to `COc1ccc([N+](=O)[O-])cc1N`, for which the compound was classed as inactive in experiment [1], in experiment [2], in experiment [3], in [4], in experiment [5] and in experiment [7]. In addition, the compound was called inactive in experiment [9], in [15] and in experiment [13]. In addition, the Potency result in experiment [6], in experiment [8], in experiment [10], in experiment [11] and in [14] was “inactive” each time.
In the case of `O=C(OCC1CCC2OC2C1)C1CCC2OC2C1` (centres undefined), the compound was called inactive in experiment [1], in experiment [2], in experiment [3], in [4], in [5] and in experiment [7]. For the same compound, the outcome in [9] and in experiment [13] was inactive. Further, the Potency entry in experiment [6], in [8], in experiment [10], in experiment [11] and in [14] was “inactive” in each case.
For `O=C(O)Cn1c(=O)n(Cc2ccc(Br)cc2F)c(=O)c2ccc(Cl)cc21`, the compound was called inactive in experiment [1], in experiment [2], in experiment [3], in experiment [4], in experiment [5] and in experiment [7]. Besides, the call in [9], in experiment [15], in [12] and in [13] was inactive. In addition, the Potency entry in [6], in [8], in experiment [10] and in experiment [14] was “inactive” each time.
Consider `CCO[Si](CCCN)(OCC)OCC`, for which the result in [1], in experiment [2], in experiment [3], in experiment [4], in experiment [5] and in experiment [7] was inactive. For the same compound, the compound was called inactive in [9] and in experiment [15]. In addition, the Potency result in experiment [6], in experiment [8] and in experiment [10] was “inactive” in each case. Further, in experiment [11], the Potency was 19.5 µM (active) and inactive.
Consider `O=C(O)c1ccc(S(=O)(=O)N(Cl)Cl)cc1`, for which the result in experiment [1], in experiment [2], in experiment [3], in experiment [4], in [5] and in [7] was inactive. For the same compound, the compound was classed as inactive in [9], in experiment [15] and in experiment [13]. For the same compound, the Potency result in experiment [6], in experiment [8], in [10] and in experiment [14] was “inactive” in each case.
For `CC(C)(C#N)c1cc(Cn2cncn2)cc(C(C)(C)C#N)c1`, the outcome in experiment [1], in experiment [2], in [3], in experiment [4], in experiment [5] and in experiment [7] was inactive. The call in experiment [9] was inactive. For the same compound, the Potency entry in [6], in experiment [8] and in experiment [10] was “inactive” throughout.
For `CC(C)c1cccc(C(C)C)c1`, the call in [1], in experiment [2], in [3], in experiment [4], in experiment [5] and in [7] was inactive. The call in [9], in experiment [12] and in experiment [13] was inactive. Also, the Potency result in experiment [6], in [8], in experiment [10] and in experiment [14] was “inactive” in each case.
Consider `CCCCCCCCCCCC(=O)OC`, for which the compound was called inactive in [1], in experiment [2], in experiment [3], in experiment [4], in experiment [5] and in experiment [7]. Moreover, the result in experiment [9], in experiment [15] and in experiment [12] was inactive. The Potency result in experiment [6], in experiment [8] and in experiment [10] was “inactive” in each case.
In the case of `N[C@H](Cc1c[nH]c2ccccc12)C(=O)O`, the call in experiment [1], in experiment [2], in [3], in experiment [4], in experiment [5] and in experiment [7] was inactive. For the same compound, the result in [9], in experiment [15], in [12] and in experiment [13] was inactive. The Potency result in [6], in experiment [8], in [10] and in experiment [14] was “inactive” throughout.
Consider `Cc1ccc2ncccc2c1`, for which the call in [1], in [2], in experiment [3], in experiment [4], in experiment [5] and in experiment [7] was inactive. The outcome in experiment [9], in experiment [12] and in experiment [13] was inactive. Also, the Potency result in [6], in [8], in experiment [10] and in experiment [14] was “inactive” throughout.
Consider `CCO[Si](CCC#N)(OCC)OCC`, for which the compound was called inactive in experiment [1], in [2], in experiment [3], in experiment [4], in [5] and in experiment [7]. Also, the compound was classed as inactive in experiment [9], in experiment [15] and in experiment [12]. The Potency entry in experiment [6], in experiment [8] and in [10] was “inactive” each time.
